This is a sample that favours compounds with a hit; in the whole collection about 1.9% have one here.
NR1D1 modulator: modulators of human Rev-erb alpha DNA binding | activity, % at 10 µM | 370,000 compounds, 0.79% hits | P20393 | Rev-erbα–FITC-DNA binding, fluorescence polarization, 90 min;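 active means activity above about 14%, limit read from the data; passing the limit was not always enough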;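 further: 0% = DMSO wells with 35 nM protein and 100% = DMSO wells with 750 nM protein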
aDG glyco act: increases alpha dystroglycan glycosylation; activation, % at 10 µM; 360,000 compounds, 0.22% hits; Pro5-aDG cells, alpha-DG glycosylation AlphaScreen (IIH6); 0% Pro5, 100% B10-LARGE cell signal;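 active means activation of at least 8% versus controls, or a plate z-score of at least 8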;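 further: Pro5 are CHO cells carrying HIG-tagged alpha-DG that lacks glycosylation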
p47phox inh: inhibitors of human p47phox binding. P14598. p47phox/p22phox peptide binding, fluorescence polarization, 2 h. inhibition, % at 24.7 µM. 220,000 compounds, 0.53% hits. AID 1274;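 active means inhibition above about 30%, limit read from the data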;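 further: 0% = p47phox with labelled peptide and 100% = labelled peptide alone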
Target sequence (P14598 whole entry, looked up): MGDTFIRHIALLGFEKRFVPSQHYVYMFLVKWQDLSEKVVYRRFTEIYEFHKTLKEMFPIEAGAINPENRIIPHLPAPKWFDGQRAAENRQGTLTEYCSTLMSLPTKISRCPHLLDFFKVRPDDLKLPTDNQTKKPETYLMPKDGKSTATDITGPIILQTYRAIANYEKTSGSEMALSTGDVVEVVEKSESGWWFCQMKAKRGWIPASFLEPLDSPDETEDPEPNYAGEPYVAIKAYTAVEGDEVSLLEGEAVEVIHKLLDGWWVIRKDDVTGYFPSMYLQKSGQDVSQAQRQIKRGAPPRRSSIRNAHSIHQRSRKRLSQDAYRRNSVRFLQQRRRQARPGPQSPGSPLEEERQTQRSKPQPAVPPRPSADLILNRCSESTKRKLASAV
PG9 Ab binder: small molecules binding HIV-1 gp120 antibody PG9; TR-FRET gp120-PG9 antibody binding; inhibition, % at 6.7 µM; 360,000 compounds, 0.43% hits; AID 624416; in the data active means inhibition above about 8.5%
EBNA-1 inhibitor: blocks EBNA-1 binding to DNA | EBNA-1 DNA binding, fluorescence polarization | inhibition, % at 14.8 µM | 300,000 compounds, 0.34% hits | AID 1950; in the data active means inhibition above about 28%
ZTA DNA inh: blocks Epstein-Barr virus ZTA, an EBNA-1 counter-screen; P03206; ZTA-DNA binding, fluorescence polarization; inhibition, % at 11 µM; AID 2234; 320,000 compounds, 0.15% hits; in the data active means inhibition above about 33%
Target sequence (P03206 whole entry, looked up): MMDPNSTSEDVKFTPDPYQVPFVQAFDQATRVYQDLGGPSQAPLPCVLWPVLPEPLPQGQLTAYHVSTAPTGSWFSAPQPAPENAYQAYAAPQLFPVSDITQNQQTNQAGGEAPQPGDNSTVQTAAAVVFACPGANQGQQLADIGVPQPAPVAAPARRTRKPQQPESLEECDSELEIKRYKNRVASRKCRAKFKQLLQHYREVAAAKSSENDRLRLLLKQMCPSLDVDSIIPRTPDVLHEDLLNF
Rev-erbA confirm: confirmation of modulators of human Rev-erb alpha DNA binding. shares compounds with NR1D1 modulator. Rev-erb alpha FITC-DNA binding, fluorescence polarization, 90 min. activation, % at 25 µM. 3,000 compounds, 61% hits. AID 1259319;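 active means activation at or above a set limit, or at least 3 SD above the negative control mean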;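 further: 0% = 35 nM protein with DMSO and 100% = 750 nM protein high control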
RORg counter: RORgamma DNA-binding activity, dose-response counter-screen; shares compounds with NR1D1 modulator; purified RORgamma protein-FITC-DNA binding, fluorescence polarization; IC50, µM; 910 compounds, 8% hits; AID 1259320;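 active means Compounds whose fitted half-maximal concentration for disrupting protein-DNA binding is below 10 micromolar; the record names Rev-erb in its text, so the target is in doubt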
* = called active by the depositor; i = inactive; nt = not tested or not shown.

SMILES | NR1D1 modulator | aDG glyco act | p47phox inh | PG9 Ab binder | EBNA-1 inhibitor | ZTA DNA inh | Rev-erbA confirm | others
COc1ccc(-c2cc(-c3cccs3)c(C#N)c(SCC(=O)NCc3ccccc3)n2)cc1 | 52* | 0 | -2 | 1 | 13 | 4 | 26*
CC(=O)NCCNc1nc2c(-c3ccccc3)nnn2c2ccccc12 | 3 | 0 | nt | 1 | 9 | -1 | nt
COC(=O)[C@]12C[C@H](CC(=O)N3CCN(C(=O)C4CC4)CC3)C(=O)N(CCc3ccc(OC)c(OC)c3)C1=C[C@H](COCc1ccccc1)O[C@@H]2C | 16 | nt | nt | nt | nt | nt | nt
COC(=O)C[C@@H]1CC[C@H]2[C@@H](COc3ccc(NC(=O)NC(C)C)cc3C(=O)N2C)O1 | 2 | nt | nt | nt | nt | nt | nt
COC(=O)C1CN(Cc2ccc(Cl)cc2)CCS(=O)(=O)N1Cc1cn(Cc2ccc(Cl)cc2)nn1 (stereo not given) | 1 | nt | nt | nt | nt | nt | nt
CCCCCn1c(SCC(=O)c2ccccc2)nc2cc(C(=O)NCC3CCCO3)ccc2c1=O (stereo not given) | 69* | 0 | nt | -1 | nt | nt | 25*
CC1=NN(c2ccccc2)C(=O)/C1=C\C=C1\N(C)c2ccccc2C1(C)C | 49* | 0 | -44 | -3 | -3 | -9 | 54* | RORg counter=>40
Cc1ccc(OCC(C)CN2CCC(C(O)(c3ccccc3)c3ccccc3)CC2)cc1 (stereo not given) | -1 | nt | nt | nt | nt | nt | nt
COc1ccc(-c2csc3nc(-c4ccc(C)cc4)oc(=O)c23)cc1OC | 27* | 0 | 43* | 0 | 4 | -6 | -4
CC/C(=N\Nc1ccccc1[N+](=O)[O-])c1ccc(O)cc1 | 15* | -1 | -7 | -4 | -6 | -2 | -2
Nc1nc(-c2ccccc2)c(N=Nc2ccccc2Cl)s1 | 30* | -1 | -7 | -2 | 1 | -1 | 27*
CCN(CC)C(=O)CSC1=C(C#N)C(c2cccs2)C=C(C)N1 (stereo not given) | 56* | 0 | -4 | -1 | 4 | 7 | 42* | RORg counter=>40
COCCCNC(=O)C[C@H]1C[C@@]2(C(=O)OC)C(=C[C@H](C3CCCC3)O[C@@H]2C)N(CCC2=CCCCC2)C1=O | 3 | nt | nt | nt | nt | nt | nt
CCOC(=O)c1sc(Nc2ccccc2)nc1C | 2 | 0 | 1 | -1 | -3 | -15 | nt
CCOC(=O)C1CCCN(S(=O)(=O)c2ccc(C)cc2)C1 (stereo not given) | 5 | 1 | -4 | -2 | 0 | -1 | nt
CCCc1nc(SCC(=O)NC2CC2)c2c(C)c(C)sc2n1 | 22* | 0 | nt | -1 | -6 | -3 | 8
CCN=C1SC(CC(=O)NC(N)=O)C(=O)N1CC (stereo not given) | -2 | 0 | -9 | 0 | 4 | -3 | nt
OC(c1ccccc1)c1nc(-c2ccc(F)c(Cl)c2)cs1 (stereo not given) | 16* | 0 | nt | 0 | nt | nt | -1
O=C(Cn1nnc(-c2ccccc2F)n1)Nc1ccc(F)cc1F | -1 | nt | nt | nt | nt | nt | nt
C=CCOC(=O)N1CCN(C(=O)c2ccc3nc(C)n(C4CCCC4)c3c2)CC1 | -4 | nt | nt | nt | nt | nt | nt
Cc1cc2cc(C)c(NCCNC(=O)c3cccs3)nc2cc1C | 21* | 0 | -3 | -3 | -3 | -29 | -7
CCOC(=O)/C(C#N)=C\c1ccc(OCC(=O)Nc2ccc(C)cc2C)c(OC)c1 | 28* | 0 | 4 | 2 | 3 | 4 | 21*
O=C(Nc1ccc2ncccc2c1)c1cccc(Br)c1 | -3 | 0 | nt | -1 | -6 | -16 | nt
O=C(NCc1ccc2c(c1)OCO2)C1CCC(CNS(=O)(=O)c2cccc3nsnc23)CC1 (stereo not given) | 34* | 0 | -5 | 1 | -1 | 3 | 28* | RORg counter=>40
COc1cc(-c2nc3sc(C)c(C)c3c(=O)o2)cc(OC)c1OC | 31* | 0 | nt | 1 | -2 | 9 | 18
SMILES | NR1D1 modulator | aDG glyco act | p47phox inh | PG9 Ab binder | EBNA-1 inhibitor | ZTA DNA inh | Rev-erbA confirm | others
COC(=O)c1ccsc1NC(=O)c1ccc(Cl)s1 | 20* | 0 | -6 | -2 | 7 | -7 | -2
COc1cccc(OC)c1NC(=O)OC1CCC12CCC(c1ccccc1)CC2 (stereo not given) | -11 | nt | nt | nt | nt | nt | nt
CCCCCCOC(=O)C1=C(C)NC(=O)NC1c1ccc2c(c1)OCO2 (stereo not given) | 17* | 0 | nt | -4 | 1 | -6 | 14
O=C(c1ccc(Br)o1)N1N=C(c2ccc(Cl)cc2)CC1c1ccco1 (stereo not given) | 24* | 0 | nt | 0 | 2 | 13 | 5
COCCNc1nc2c(-c3cccc(C(F)(F)F)c3)nnn2c2ccccc12 | 52* | 0 | nt | -2 | 5 | 14 | 18*
CCCCN1C(=O)/C(=C2/Sc3ccccc3N2C)S/C1=N\c1ncn[nH]1 | 72* | -1 | -13 | -2 | -2 | 26 | 1
CCCn1c(N)c(C(=O)CSc2nc(C)cs2)c(=O)[nH]c1=O | -7 | 0 | -2 | 1 | 9 | 6 | nt
Cc1cccc(OCC(=O)NC(=S)Nc2ccccc2N2CCOCC2)c1C | 40* | 0 | nt | -1 | -2 | -2 | 4
CCn1c(/C=C/c2c[nH]c3ccccc23)nc2ccccc2c1=O | 1 | 1 | -8 | -1 | -10 | 1 | nt
CCOC(=O)c1nn2c(C(F)(F)F)cc(-c3ccc(OC)cc3)nc2c1Br | 41* | 0 | nt | -1 | -1 | 12 | 5
CC[C@H]1OC(=O)[C@H](C)[C@@H](O[C@H]2C[C@@](C)(OC)[C@@H](O)[C@H](C)O2)C(C)[C@@H](O[C@@H]2O[C@H](C)C[C@H](N(C)C)[C@H]2O)[C@](C)(O)C[C@@H](C)CN(C)[C@H](C)[C@@H](O)[C@]1(C)O (stereo not given in full) | 0 | nt | nt | nt | nt | nt | nt
CCOC(=O)[C@@]12CCC3=C1N(CCC3)C(=O)[C@H](CC(=O)NCCCOC)C2 | 0 | nt | nt | nt | nt | nt | nt
NS(=O)(=O)c1ccc(CCNC(=O)c2cc3ccccc3s2)cc1 | 23* | 0 | nt | -1 | 9 | -6 | 6
Cc1sc(NC(=O)Cc2ccc3c(c2)OCO3)nc1-c1ccc2c(c1)CCN2C(=O)c1ccccc1F | 45* | 0 | -16 | -1 | 13 | 3 | 53*
Cc1ccc(NC(=O)CSc2nc3ccccc3nc2N2CCOCC2)c(C)c1 | 38* | 0 | nt | 4 | -6 | 2 | 40* | RORg counter=>40
O=C(Nc1ccc(F)cc1F)C1CCN(c2ncnc3c2sc2cccc(F)c23)CC1 | 33* | 0 | nt | 0 | -11 | -9 | 27*
CCOC(=O)c1c(-c2cccs2)csc1NC(=O)CC(C)C | 1 | 0 | 1 | 0 | -3 | -2 | nt
O=C(Nc1ccc(Br)cc1F)c1ccc2nsnc2c1 | 31* | 0 | nt | 1 | 15 | 11 | 22*
